# Assay outcomes from PubChem.
# Sampled rows, rich in hits. Any-hit rate of the full collection: about 8.9%.
# SW480 rerep – A quantitative high throughput screen for small molecules that induce DNA re-replication in SW480 colon adenocarcinoma cells | 340,000 compounds, 1.8% hits | Potency, µM (top dose mostly 46.1 µM), actives largely listed as activators | SW480 DNA re-replication, Hoechst DNA content imaging, 48 h; also: nearly all actives have a fitted effect of over 55% in size
#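 Quantitative HTS format with DMSO vehicle controls; 48 hr drug incubation at 37 C, then 40 min Hoechst staining and scanning imager measurement at 405 nm excitation.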
# KB-V1 MDR tox – qHTS assay for MDR1-selective chemotherapeutics: Primary screen using the drug-selected MDR subline cells KB-V1 | AID 1347076, 2019 | 400,000 compounds, 3.4% hits | KB-V1 MDR cells viability, CellTiter-Glo, 72 h | Potency, µM (top dose mostly 46.1 µM), hits mostly cytotoxic; also: nearly all actives have a fitted effect of over 60% in size
#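 Readout: CellTiter-Glo luminescence, 10 min after addition. Cells: KB-V1 MDR subline, 72 h at 37 degrees C with compound. Analysis: corrected, normalized data fitted to concentration-effect curves.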
# D3 antag – qHTS of D3 Dopamine Receptor Antagonist: qHTS. D(3) dopamine receptor (Homo sapiens), P35462. D3R cells, DiscoveRx beta-arrestin luminescence, antagonist mode; stronger effect = lower value. max response, negative = inhibition, %. 360,000 compounds, 2.5% hits. AID 652054, 2013; in the data active = max response below about -50%; inconclusive = no clear call, values can overlap the other calls
# Target sequence (P35462 whole entry, looked up): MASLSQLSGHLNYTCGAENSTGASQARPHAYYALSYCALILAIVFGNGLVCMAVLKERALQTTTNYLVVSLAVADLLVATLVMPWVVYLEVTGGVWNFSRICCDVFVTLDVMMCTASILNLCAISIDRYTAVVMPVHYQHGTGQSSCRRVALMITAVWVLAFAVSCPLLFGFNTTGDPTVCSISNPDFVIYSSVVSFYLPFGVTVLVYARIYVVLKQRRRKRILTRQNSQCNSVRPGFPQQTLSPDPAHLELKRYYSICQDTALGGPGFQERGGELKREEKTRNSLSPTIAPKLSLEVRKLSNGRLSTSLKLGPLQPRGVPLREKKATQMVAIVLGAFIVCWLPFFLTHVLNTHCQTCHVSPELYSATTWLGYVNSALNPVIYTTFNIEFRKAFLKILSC
#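 Cells expressing the human receptor were seeded at 1500 cells/well, incubated overnight at 37 degrees C in 5% CO2, then exposed to library compounds with dopamine controls for 90 minutes at 37 degrees C before luminescent detection.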
# KB-3-1 cytotox – qHTS assay for MDR1-selective chemotherapeutics: Primary screen using the parental adenocarcinoma cell KB-3-1; AID 1347075, 2019; KB-3-1 viability, CellTiter-Glo ATP luminescence, 72 h; Potency, µM (highest dose often 46.1 µM), usual class: cytotoxic; 400,000 compounds, 1.4% hits; also: nearly all actives have a fitted effect of over 60% in size
#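 Cells are dispensed, compounds pinned in, plates held at 37 °C for 72 h, then CellTiter-Glo is added and luminescence read after 10 minutes. Cell line: parental KB-3-1 in phenol-red-free DMEM, 10% FBS.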
# MCF10A rereplic – A quantitative high throughput screen for small molecules that induce DNA re-replication in MCF 10a normal breast cells. Potency, µM (highest dose often 46.1 µM), usual class: activators. 350,000 compounds, 2.9% hits. AID 624296, 2012. MCF 10A DNA re-replication, Hoechst nuclear intensity, 48 h; also: nearly all actives have a fitted effect of over 50% in size
# DRD3 agonist – qHTS of D3 Dopamine Receptor Agonist: qHTS; D3R DiscoveRx beta-arrestin cells, luminescence, 90 min; max activation, %; 410,000 compounds, 0.58% hits; in the data active = max activation above about 30%
#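 Cells at 1500/well, incubated overnight, then treated with pinned compounds (dopamine as control) for 90 min at 37 degrees C. DiscoveRx reagent added for 30 - 60 minutes at room temperature; luminescence read.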
# A number is an active result; n = inactive; u = inconclusive; x = not tested or not shown; + = active, no number; [ ] = dose if it differs, or a comment. Unless noted, calls follow the shape of the dose curve; as a rule, active = well fitted curve in the direction sought with a large enough effect; inconclusive = small, poorly fitted or top-dose-only effect, or another doubt; inactive = no such curve, though single readings can be large; an effect the other way counts as inactive or inconclusive.
SMILES,SW480 rerep,KB-V1 MDR tox,D3 antag,KB-3-1 cytotox,MCF10A rereplic,DRD3 agonist
Cc1ccc2c(c1)c1c3n2CCN[C@H]3CCC1,n,x,x,x,u,x
CCc1nn2c(=O)cc(COC(=O)c3ccccc3NC(=O)COc3ccccc3C)nc2s1,x,x,x,x,x,n
COc1ccc2[nH]c(CN3CCC(CO)(CCOc4ccccc4)CC3)c(C)c2c1,n,u,n,n,21µM,n
O=C(NCCN1CCC(n2c(=O)[nH]c3ccccc32)CC1)c1ccc(F)cc1Cl,x,u,-77,u,x,n
CN(C)CCCN(C(=O)CCc1ccccc1)c1nc2ccc(F)cc2s1,n,n,n,n,n,n
COc1ccc(C(=O)c2sc3nc(-c4ccc(OC)cc4)ccc3c2N)cc1,u,u,n,n,u,n
COc1ccc(OC)c(C2C(C(=O)Nc3ccccc3OC)=C(C)Nc3c(C(=O)Nc4ccc(F)cc4)cnn32)c1 (stereo unspecified),x,x,x,x,x,n
O=C(Nc1ncccc1O)c1ccc(NS(=O)(=O)c2ccc3[nH]c(=O)[nH]c3c2)cc1,16µM,n,n,u,n,n
O=C(N/N=C/c1sc2ccccc2c1O)c1cccc2ccccc12,u,u,n,n,u,n
Cc1cc2nc(-c3ccc(SCc4ccccc4C#N)nc3)[nH]c2cc1C,u,20.6µM,n,n,n,n
CC[C@H](C)[C@H](N)C(=O)O,x,x,x,x,x,n
CC(O)CNc1nc2ccccc2n1-c1ncnc2sc3c(c12)CCC3 (stereo unspecified),n,13µM,n,u,n,n
Cc1ccc(S(=O)(=O)N(Cc2ccccc2)c2ccccc2C(=O)N2CCCCC2)cc1,18µM,u,n,n,u,n
Cc1ccc(C)c(N2CCN(C(=O)c3cc(S(=O)(=O)N4CCCCC4)cn3C)CC2)c1,x,u,x,n,x,n
COc1ccc(OC)c(NC(=O)CSc2nnc(Cc3cccn3C)n2CCc2ccccc2)c1,n,7.3µM,n,n,n,n
Cc1cccn2c(=O)c3cc(C(=O)NCc4ccco4)c(=N)n(C4CCCCC4)c3nc12,16µM,u,n,n,23µM,n
CCOc1ccc(N(Cc2ccc(C(=O)O)cc2)S(=O)(=O)c2ccc(C)cc2)cc1,u,u,n,u,3.7µM,n
COc1ccc(C2COc3cc(O)ccc3C2)c(OC)c1O (stereo unspecified),u,u,n,u,u,n
c1ccc(CC2CCN(C3=Nc4cccc5cccc3c45)CC2)cc1,u,u,u,n,9.2µM,n
COc1ccccc1CNS(=O)(=O)c1ccc2c(c1)CC(C)N2C(C)=O (stereo unspecified),x,n,x,n,x,n
O=C(Nc1ccccc1)c1nnsc1S(=O)c1ccc(Cl)cc1 (stereo unspecified),23.1µM,n,-58.9,u,u,n
O=C(c1ccc2c(=O)n(-c3ccccc3)c(=O)[nH]c2c1)N1CCN(Cc2cccs2)CC1,x,n,x,n,x,x
Cn1cc(-c2ccc(Cl)cc2)cc(C#N)c1=O,n,n,n,n,n,n
Cc1ccc(NC(=O)c2ccc(OC(F)(F)F)cc2)cc1S(=O)(=O)N(C)C,n,u,n,23µM,n,n
O=C(Nc1c(C(=O)c2ccccc2)oc2ccccc12)c1cc(=O)c2ccccc2o1,x,n,x,n,x,n
SMILES,SW480 rerep,KB-V1 MDR tox,D3 antag,KB-3-1 cytotox,MCF10A rereplic,DRD3 agonist
CC(C)(C)NC(=O)CN1CCC(O)(c2ccccc2)CC1,n,n,+,n,n,n
S=C(c1ccc2c(c1)OCO2)N1CCN(c2cccc(Cl)c2)CC1,5.17µM,u,n,4.11µM,1.46µM,n
COC(=O)c1nn(-c2ccccc2)c(=O)cc1O,n,n,n,n,n,n
CCN(CC)C(=O)c1sc2nc(N3CCOCC3)c3c(c2c1N)CCCC3,n,4.61µM,n,n,u,n
COc1ccc(NS(=O)(=O)c2cccc(C(=O)NN=Cc3ccc(OC)c(O)c3)c2)cc1,n,u,u,n,n,n
CC(C)N(C(=O)Cn1c(SCC(=O)NCc2ccc3c(c2)OCO3)nc2ccccc21)C(C)C,n,n,n,n,u,n
O=C(NCc1ccc(F)cc1)C(=O)NCC(c1ccco1)S(=O)(=O)c1cccs1 (stereo unspecified),x,n,x,n,x,n
Cc1nc(N2CCCC2)c2c(C(=O)N3CCN(c4cccc(Cl)c4)CC3)c(C)oc2n1,x,x,x,x,x,n
COc1ccc(-c2nc3ccccn3c2NCc2ccc3c(c2)OCO3)cc1,n[9.22 µM],u,n,n,u,n
CC(C)Cn1c(=O)c(C(=O)Nc2ccncc2)c(O)c2ccccc21,u,n,n,7.31µM,u,n
Nn1cnnc1N/N=C/c1cccc(Cl)c1Cl,u,n,n,n,u,n
COc1ccc2nc(NC(=O)c3ccc(S(=O)(=O)N4CCCC(C)C4)cc3)sc2c1 (stereo unspecified),x,n,x,n,x,n
CC(C)Cc1ccc(C(C)C(N)=NCCc2ccccc2)cc1 (stereo unspecified),6.51µM,u,u,u,u,n
CC1CCN(S(=O)(=O)c2ccc(Oc3ccc([N+](=O)[O-])cc3)cc2)CC1,n,n,-81.1,n,u,n
O=c1[nH]c(=O)n(C2CCCCC2)c(O)c1C1=Nc2ccccc2SC(c2ccccc2)C1 (stereo unspecified),x,n,x,n,x,n
CN=c1scc(-c2ccc(F)cc2)n1/N=C/c1ccc(O)c(O)c1,15µM,n,n,u,u,95
O=C(N/N=C/c1ccc(O)cc1)Nc1cccc2nsnc12,15µM,n,n,u,u,n
